Source: PubChem BioAssay (National Center for Advancing Translational Sciences (NCATS))
KB-3-1 tox: KB-3-1 parental cell cytotoxicity; AID 1347075; hit rate 1.4% among 400,000; Potency, µM (top dose mostly 46.1 µM), hits mostly cytotoxic; KB-3-1 viability, CellTiter-Glo ATP luminescence, 72 h; note: potency is the fitted concentration of half-maximal effect; % is set by controls: 0 for no effect and ±100 for the full control effect; nearly all actives have a fitted effect of over 60% in size
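Cells are dispensed, compounds pinned in, plates held at 37 °C for 72 h, then CellTiter-Glo is added and luminescence read after 10 minutes. Cell line: parental KB-3-1 in phenol-red-free DMEM, 10% FBS.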
MCF10A rerep: inducers of DNA re-replication in MCF 10A breast cells | hit rate 2.9% among 350,000 | AID 624296 | Potency, µM (doses to about 46.1 µM), for inactives: top-dose activity, positive = re-replication, actives largely listed as activators | MCF 10A DNA re-replication, Hoechst nuclear intensity, 48 h; note: potency is the fitted concentration of half-maximal effect; % of control where 0% means no effect; nearly all actives have a fitted effect of over 50% in size
SW480 rerep: induces DNA re-replication in SW480 colon adenocarcinoma cells; SW480 DNA re-replication, Hoechst DNA content imaging, 48 h; Potency, µM (doses to about 46.1 µM), without a hit: top-dose re-replication activation, actives largely listed as activators; hit rate 1.8% among 340,000; AID 624297; note: potency is the fitted concentration of half-maximal effect; % of control where 0% means no effect; nearly all actives have a fitted effect of over 55% in size
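Readout is total intensity of Hoechst-stained nuclei, excited at 405 nm and collected at 500-530 nm. Compound treatment lasted 48 hr at 37 C in 5% CO2 before staining.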
DRD3 agonist: D3 dopamine receptor (human) agonism; D3R DiscoveRx beta-arrestin cells, luminescence, 90 min; max activation, %; hit rate 0.58% among 410,000; in the data active = max activation above about 30%; note: 0% is about no effect
Target sequence (P35462 whole entry, looked up): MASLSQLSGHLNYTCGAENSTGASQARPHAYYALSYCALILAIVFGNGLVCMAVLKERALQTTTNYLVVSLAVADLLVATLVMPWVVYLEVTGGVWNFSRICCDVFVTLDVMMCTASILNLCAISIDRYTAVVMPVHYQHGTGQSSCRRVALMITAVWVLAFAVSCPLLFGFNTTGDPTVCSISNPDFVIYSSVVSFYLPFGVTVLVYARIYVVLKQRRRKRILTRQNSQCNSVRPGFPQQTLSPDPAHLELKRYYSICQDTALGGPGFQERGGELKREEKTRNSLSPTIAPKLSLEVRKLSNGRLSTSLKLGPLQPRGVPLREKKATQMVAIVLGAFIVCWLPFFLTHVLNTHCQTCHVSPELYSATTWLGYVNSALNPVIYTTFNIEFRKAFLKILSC
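Agonist mode: compounds and dopamine controls were applied to plated cells for 90 min at 37 degrees C after an overnight attachment at 1500 cells/well. Luminescent read-out followed 30 - 60 minutes at room temperature with DiscoveRx detection reagent.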
DRD3 antagonist: D3 dopamine receptor (human) antagonism | max response, negative = inhibition, % | hit rate 2.5% among 360,000 | D3R cells, DiscoveRx beta-arrestin luminescence, antagonist mode; stronger effect = lower value | P35462; in the data active = max response below about -50%; inconclusive = no clear call, values can overlap the other calls; note: % is set by controls: 0 for no effect and ±100 for the full control effect
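Cells expressing the human receptor were seeded at 1500 cells/well, incubated overnight at 37 degrees C in 5% CO2, then exposed to library compounds with dopamine controls for 90 minutes at 37 degrees C before luminescent detection.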
KB-V1 MDR tox: KB-V1 MDR subline cytotoxicity; KB-V1 MDR cells viability, CellTiter-Glo, 72 h; Potency, µM (titrated, usually from 46.1 µM), usual class: cytotoxic; hit rate 3.4% among 400,000; AID 1347076; note: potency is the fitted concentration of half-maximal effect; % is set by controls: 0 for no effect and ±100 for the full control effect; nearly all actives have a fitted effect of over 60% in size
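KB-V1 cells (P-gp-expressing MDR subline of KB-3-1) in phenol-red-free DMEM with 10% FBS were exposed to library compounds over a concentration series for 72 h at 37 degrees C. Viability read by CellTiter-Glo luminescence; concentration-effect curves fitted after normalization.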
Active calls of the source: *. Compounds with a hit are over-represented: about 8.9% of the library has one in this group of screens. Unless noted, calls come from the whole dose curve; as a rule, active = well fitted curve in the direction sought with a large enough effect; inconclusive = small, poorly fitted or top-dose-only effect, or another doubt; inactive = no such curve, though single readings can be large; an effect the other way counts as inactive or inconclusive.

How did O=C(CCC(=O)c1ccccc1)Nc1ccc(F)c(Cl)c1 do in these assays?
KB-3-1 tox: inactive; DRD3 agonist: -4; KB-V1 MDR tox: inactive

How did Cc1nn(C)c(C)c1CN(C)C(=O)c1cnn2c1NC(c1ccccc1)CC2C(F)(F)F (stereo unspecified) do in these assays?
KB-3-1 tox: inactive; MCF10A rerep: 1%; SW480 rerep: 4%; DRD3 agonist: 6; DRD3 antagonist: 12; KB-V1 MDR tox: inconclusive

How did COc1ccc(CCC(=O)NC2CC(=O)N(c3ccc(C)cc3)C2)cc1 (stereo unspecified) do in these assays?
DRD3 agonist: 71*

What do the screens show for `Cc1nc(SCCCSc2n[nH]c(C)n2)n[nH]1`?
KB-3-1 tox: inactive; MCF10A rerep: inconclusive; SW480 rerep: -2%; DRD3 agonist: -9; DRD3 antagonist: -69*; KB-V1 MDR tox: inactive

What do the screens show for `COc1ccc(-c2cn(-c3ccccc3)c3[n+]2CCS3)cc1`?
KB-3-1 tox: 3.3µM*; MCF10A rerep: 20%; SW480 rerep: -7%; DRD3 agonist: -1; DRD3 antagonist: 7; KB-V1 MDR tox: inactive

Results for O=C(Nc1ccc2c(c1)C(=O)NC2=O)c1ccc(Cl)s1 ?
KB-3-1 tox: inactive; MCF10A rerep: 13%; SW480 rerep: 1%; DRD3 agonist: -7; DRD3 antagonist: 0; KB-V1 MDR tox: inconclusive

Results for Cc1onc(-c2ccccc2)c1C(=O)OCCOc1cccc(Cl)c1 ?
KB-3-1 tox: inconclusive; MCF10A rerep: 21µM*; SW480 rerep: 6.5µM*; DRD3 agonist: -4; DRD3 antagonist: 9; KB-V1 MDR tox: inactive

Results for O=c1oc(C2(O)CCCCC2)cc2ccc(-c3ccc4[nH]ccc4c3)cc12 ?
KB-3-1 tox: 0.82µM*; MCF10A rerep: inconclusive; SW480 rerep: 23%; DRD3 agonist: -13; DRD3 antagonist: -29; KB-V1 MDR tox: inconclusive

How did Cc1ccc2c(C)ccc(O)c2n1 do in these assays?
KB-3-1 tox: inconclusive; MCF10A rerep: 21µM*; SW480 rerep: 0%; DRD3 agonist: -7; DRD3 antagonist: -79*; KB-V1 MDR tox: inactive

Results for Cc1ccccc1C(=O)NC1CCN(Cc2nnnn2C2CCCC2)CC1 ?
KB-3-1 tox: inactive; MCF10A rerep: 16%; SW480 rerep: 3%; DRD3 agonist: 0; DRD3 antagonist: inconclusive; KB-V1 MDR tox: inconclusive

What do the screens show for `C/C(=N\NC(=O)c1cc2c(s1)CCC(C)C2)c1ccncc1` (stereo unspecified)?
KB-3-1 tox: inconclusive; MCF10A rerep: 15µM*; SW480 rerep: -4%; DRD3 agonist: -6; DRD3 antagonist: 17; KB-V1 MDR tox: inconclusive

What do the screens show for `O=C(NCc1ccccc1)Nc1cccn(Cc2ccc(F)cc2)c1=O`?
KB-3-1 tox: inactive; MCF10A rerep: -1%; SW480 rerep: 1%; DRD3 agonist: 5; DRD3 antagonist: 1; KB-V1 MDR tox: 12µM*

How did Cc1ccc2c(c1)-c1c(c(C(=O)NCCc3ccccc3)nn1C)CS2 do in these assays?
KB-3-1 tox: inactive; DRD3 agonist: -3; KB-V1 MDR tox: inactive

How did CCCC(=O)Nc1ccc2nc(SCc3ccc(C)cc3)sc2c1 do in these assays?
KB-3-1 tox: inactive; DRD3 agonist: 6; KB-V1 MDR tox: inactive

How did COc1ccc(/C=C2\SC(=Nc3ccccc3OC)NC2=O)cc1 do in these assays?
KB-3-1 tox: inconclusive; MCF10A rerep: 3.3µM*; SW480 rerep: inconclusive; DRD3 agonist: -11; DRD3 antagonist: -2; KB-V1 MDR tox: inconclusive

What do the screens show for `COCCCNc1ncnc2c1nnn2C`?
DRD3 agonist: -20

What do the screens show for `COc1ccc2cc([C@H](C)CO)ccc2c1`?
DRD3 agonist: -2

What do the screens show for `NC(=O)N/N=C/c1ccc(-c2cccc(C(F)(F)F)c2)o1`?
KB-3-1 tox: inconclusive; MCF10A rerep: 4.6µM*; SW480 rerep: -12%; DRD3 agonist: 3; DRD3 antagonist: 0; KB-V1 MDR tox: inactive

How did COc1ccc(C(=O)N2CCc3cc4c(cc3C2C)OCCCO4)cc1 (stereo unspecified) do in these assays?
KB-3-1 tox: inactive; MCF10A rerep: -19%; SW480 rerep: 2%; DRD3 agonist: 44*; DRD3 antagonist: -20; KB-V1 MDR tox: inactive

Results for COCc1cc(C)[nH]c(=O)c1C#N ?
KB-3-1 tox: inactive; MCF10A rerep: -15%; SW480 rerep: 12%; DRD3 agonist: -10; DRD3 antagonist: -53*; KB-V1 MDR tox: inactive

Results for CSc1ccccc1NC(=O)CN(C)C(=O)/C=C/c1ccccc1 ?
KB-3-1 tox: inactive; MCF10A rerep: 6%; SW480 rerep: -11%; DRD3 agonist: -1; DRD3 antagonist: -12; KB-V1 MDR tox: inactive

How did CNc1ccc(/C=C2\C=Cc3ccccc32)cc1Br do in these assays?
KB-3-1 tox: inactive; KB-V1 MDR tox: inactive

How did CC(C)(C)C1CCc2c(sc(NC(=O)c3cccc(Cl)c3)c2C(=O)NCc2ccco2)C1 (stereo unspecified) do in these assays?
KB-3-1 tox: inactive; DRD3 agonist: -13; KB-V1 MDR tox: inactive

What do the screens show for `CCN(CC)CCNC(=O)c1ccc(NC(=O)C2CCN(c3ncnc4sc(C)c(C)c34)CC2)cc1`?
KB-3-1 tox: inactive; MCF10A rerep: inconclusive; SW480 rerep: 21µM*; DRD3 agonist: -14; DRD3 antagonist: inconclusive; KB-V1 MDR tox: inactive

Results for COc1ccc(CCNC(=O)CCCCn2c(=O)c3ccccc3n(Cc3ccc(Cl)cc3)c2=O)cc1OC ?
KB-3-1 tox: inactive; DRD3 agonist: 5; KB-V1 MDR tox: inactive

Results for COCCN=c1scc(-c2cccs2)n1/N=C/c1ccc(O)c(O)c1O ?
KB-3-1 tox: inconclusive; MCF10A rerep: inconclusive; SW480 rerep: -10%; DRD3 agonist: 90*; DRD3 antagonist: -8; KB-V1 MDR tox: inconclusive

Results for O=C1N(c2cccc(Cl)c2)C(c2ccccc2)N2CCCN12 (stereo unspecified) ?
KB-3-1 tox: inactive; MCF10A rerep: 9%; SW480 rerep: 8%; DRD3 agonist: -5; DRD3 antagonist: 0; KB-V1 MDR tox: inactive

Results for COC(=O)c1ccccc1-c1ccc(/C=N/NC(=O)c2cc3ccccc3o2)o1 ?
KB-3-1 tox: inconclusive; MCF10A rerep: inconclusive; SW480 rerep: -1%; DRD3 agonist: -9; DRD3 antagonist: -10; KB-V1 MDR tox: 13µM*
